“And” between values parts separate entries of the source, which are not always exact repeats. Equal values may be shown once. The source made the active and inactive calls. Rule as the data show it: active = inhibition above about 80%; inactive = the rest.

One experiment is described as follows: growth inhibition of BT084 medulloblastoma cells, cell-based, ICGC_MB145, cisplatin and BGB IC40 combos (AID 1671461).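 Also: cells exposed to drugs for 96 hours; 0% = vehicle DMSO and 100% = high DMSO full killing control.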 The settings on record: drug combinations, single agent, at 5 µM, stronger effect = higher value.
For orientation: inhibition means the change of the read-out against control, counted positive when it falls. On to `CC(=O)OCC(CCn1cnc2cnc(N)nc21)COC(C)=O`, for which the inhibition is -21.3%.

Consider `S=c1nc[nH]c2nc[nH]c12`, for which the inhibition is -10.1% and 19.3% and -6.27%.

For `COc1c(N2CCNC(C)C2)c(F)cc2c(=O)c(C(=O)O)cn(C3CC3)c12` (stereo not drawn), the inhibition was -3.66% and 0.545%.

In the case of `CC1COc2c(N3CCN(C)CC3)c(F)cc3c(=O)c(C(=O)O)cn1c23` (stereo not drawn), the inhibition is -20.1% and 7.2% and -8.12%.

As to `O=C1c2c(O)ccc(O)c2C(=O)c2c(NCCNCCO)ccc(NCCNCCO)c21`, the inhibition came out at 75.3%.

Consider `CS(=O)(=O)OCCCCOS(C)(=O)=O`, for which the inhibition is 10.9% and -3.7%.

As for `O=C(O)CCCc1ccccc1`, the inhibition was -9.5%.

The next experiment in a line: growth inhibition of RCMB18 medulloblastoma cells, cell-based, cisplatin and BGB IC40 combos (AID 1671462).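 Also: cells exposed to compound for four days.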 The note with it: at 0.5 µM, stronger effect = higher value.
For `CC(=O)OCC(CCn1cnc2cnc(N)nc21)COC(C)=O`, the inhibition was -15.5% (inactive).

For `S=c1nc[nH]c2nc[nH]c12`, the inhibition was 0.61% (inactive) and -7.44% (inactive) and -22.1% (inactive).

Take `COc1c(N2CCNC(C)C2)c(F)cc2c(=O)c(C(=O)O)cn(C3CC3)c12` (stereo not drawn): the inhibition was 0.35% (inactive) and 3.27% (inactive).

Consider `CC1COc2c(N3CCN(C)CC3)c(F)cc3c(=O)c(C(=O)O)cn1c23` (stereo not drawn), for which the inhibition is -28.4% (inactive) and -8.12% (inactive) and -0.02% (inactive).

Consider `O=C1c2c(O)ccc(O)c2C(=O)c2c(NCCNCCO)ccc(NCCNCCO)c21`, for which the inhibition was -1.35% (inactive).

For the compound `CS(=O)(=O)OCCCCOS(C)(=O)=O`, the inhibition is -11.1% (inactive) and -2.44% (inactive).

Turning to `O=C(O)CCCc1ccccc1`, the inhibition is -15.3% (inactive).

Still in this experiment, the particulars now being: cisplatin combo, at 5 µM, stronger effect = higher value.
Regarding `CC(=O)OCC(CCn1cnc2cnc(N)nc21)COC(C)=O`, the inhibition is -24.5%.

As to `S=c1nc[nH]c2nc[nH]c12`, the inhibition is 12.2% and -28% and -29.1%.

`COc1c(N2CCNC(C)C2)c(F)cc2c(=O)c(C(=O)O)cn(C3CC3)c12` (stereo not drawn): the inhibition is -46.2% and 7.98%.

Regarding `CC1COc2c(N3CCN(C)CC3)c(F)cc3c(=O)c(C(=O)O)cn1c23` (stereo not drawn), the inhibition was -38.4% and 21.2% and 9.23%.

Consider `O=C1c2c(O)ccc(O)c2C(=O)c2c(NCCNCCO)ccc(NCCNCCO)c21`, for which the inhibition amounted to 70.8%.

In the case of `CS(=O)(=O)OCCCCOS(C)(=O)=O`, the inhibition was -65.6% and 7.8%.

For `O=C(O)CCCc1ccccc1`, the inhibition is -6.28%.

Still in this experiment, the particulars now being: measured here: BGB IC40 combination, at 0.05 µM, stronger effect = higher value.
Regarding `CC(=O)OCC(CCn1cnc2cnc(N)nc21)COC(C)=O`, the inhibition is -9.28%.

As for `S=c1nc[nH]c2nc[nH]c12`, the inhibition was 0.705% and 3.13% and 5.02%.

`COc1c(N2CCNC(C)C2)c(F)cc2c(=O)c(C(=O)O)cn(C3CC3)c12` (stereo not drawn): the inhibition was -11.6% and -8.34%.

As to `CC1COc2c(N3CCN(C)CC3)c(F)cc3c(=O)c(C(=O)O)cn1c23` (stereo not drawn), the inhibition is -5.79% and 25.7% and 5.62%.

Take `O=C1c2c(O)ccc(O)c2C(=O)c2c(NCCNCCO)ccc(NCCNCCO)c21`: the inhibition was -3.01%.

Take `CS(=O)(=O)OCCCCOS(C)(=O)=O`: the inhibition was -1.43% and 7.53%.

For the compound `O=C(O)CCCc1ccccc1`, the inhibition was -18%.

The record behind these values is PubChem BioAssay.
